The supplement of paper PMC11537057
Counter-ions that a name gives are not always drawn. ± gives the standard deviation of the averaged measurements. Over roughly 1,700 compounds, “cell number in HSV-1-infected wells relative to infected DMSO wells (H2B-RFP signal)” has its median near 100; the highest 2% begin near 140. The entries come from a sample that favours the highest values as a whole.

These molecules were tested on A549 infected with HSV-1 (assay: cell number in HSV-1-infected wells relative to infected DMSO wells (H2B-RFP signal); higher = more surviving cells (uninfected or antiviral-protected wells give about 200%; low = toxicity)). Conditions: 10 µM; 48 h; MOI: 0.1.
Description: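 Selleck FDA-approved library (L1300) screened in duplicate at 10 µM on A549 H2B-mRuby cells in 384-well plates, infected with HSV-1 strain 17 YFP-ICP4 at MOI 0.1 one hour before drug addition. Imaged after 2 days at 37°C. Cell growth (H2B-RFP) and infection (ICP4-YFP) are expressed as % of DMSO-treated wells. Hits: growth >90% and infection <20% of DMSO.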

Compound	cell number in HSV-1-infected wells [%]
Clc1ccc2c(c1)CCc1cccnc1C2=C1CCNCC1 [Desloratadine]	116 ± 6.4
C[C@H](CCC(=O)O)[C@H]1CC[C@H]2[C@@H]3C(=O)C[C@@H]4CC(=O)CC[C@]4(C)[C@H]3CC(=O)[C@]12C [Dehydrocholic acid]	89.8 ± 1.7
COc1cc2c(cc1Cc1cccc(Cl)c1F)c(=O)c(C(=O)O)cn2[C@H](CO)C(C)C [Elvitegravir (GS-9137, JTK-303)]	105 ± 10
CCCc1ncc(C[n+]2ccccc2C)c(N)n1 [Amprolium HCl]	105 ± 10
CC[C@H](C)[C@H](NC(=O)[C@@H]1CCCN1C(=O)CNC(=O)[C@H](Cc1ccccc1)NC(=O)[C@H](CC(N)=O)NC(=O)[C@H](CC(N)=O)NC(=O)[C@H](CO)NC(=O)[C@H](CO)NC(=O)[C@H](Cc1c[nH]cn1)NC(=O)[C@@H](NC(=O)[C@H](CC(C)C)NC(=O)[C@H](Cc1ccccc1)NC(=O)[C@H](CC(N)=O)NC(=O)[C@H](C)NC(=O)[C@H](CC(C)C)NC(=O)[C@H](CCCNC(=N)N)NC(=O)[C@H](CCC(N)=O)NC(=O)[C@@H](NC(=O)[C@H](C)NC(=O)[C@@H]1CSSC[C@H](NC(=O)[C@@H](N)CCCCN)C(=O)N[C@@H](CC(N)=O)C(=O)N[C@@H]([C@@H](C)O)C(=O)N[C@@H](C)C(=O)N[C@@H]([C@@H](C)O)C(=O)N1)[C@@H](C)O)C(C)C)C(=O)N[C@@H](CC(C)C)C(=O)N1CCC[C@H]1C(=O)N1CCC[C@H]1C(=O)N[C@H](C(=O)N[C@@H](CC(N)=O)C(=O)N[C@H](C(=O)NCC(=O)N[C@@H](CO)C(=O)N[C@@H](CC(N)=O)C(=O)N[C@H](C(=O)N[C@@H](Cc1ccc(O)cc1)C(N)=O)[C@@H](C)O)C(C)C)[C@@H](C)O [Pramlintide Acetate]	134 ± 20
CC(C)[C@H](N)C(=O)OCC(CO)OCn1cnc2c(=O)[nH]c(N)nc21 (some centres undefined) [Valganciclovir HCl]	207 ± 2.2
O=C(O)c1cccc(-c2noc(-c3ccccc3F)n2)c1 [Ataluren (PTC124)]	116 ± 9.6
CN(C)CCC(c1ccc(Cl)cc1)c1ccccn1 (centres undefined) [Chlorpheniramine Maleate]	94.3 ± 16
CN(C)CCOC(c1ccccc1)c1ccccc1 [Diphenhydramine HCl]	102 ± 25
CN(C)CCOC(c1ccc(Cl)cc1)c1ccccn1 (centres undefined) [CarbinoxaMine Maleate]	148 ± 27
CC1(C)S[C@@H]2[C@H](NC(=O)[C@H](C(=O)O)c3ccsc3)C(=O)N2[C@H]1C(=O)O [Ticarcillin sodium]	95.4 ± 22
CC(C)(C)c1cc(C(C)(C)C)c(NC(=O)c2c[nH]c3ccccc3c2=O)cc1O [Ivacaftor (VX-770)]	64.8 ± 7
Cc1ccc(C(=O)N(CCCN)[C@@H](c2nc3cc(Cl)ccc3c(=O)n2Cc2ccccc2)C(C)C)cc1	12.9 ± 5.4
Nc1c(CC(=O)O)cccc1C(=O)c1ccccc1 [Amfenac Sodium Monohydrate]	115 ± 14
Cc1cccc(Nc2ccccc2C(=O)O)c1C [Mefenamic Acid]	94.2 ± 6
Cc1ccc(Cl)c(Nc2ccccc2C(=O)O)c1Cl [Meclofenamate Sodium]	156 ± 21
Cc1c(Cl)cccc1Nc1ccccc1C(=O)O [Tolfenamic Acid]	120 ± 2
O=C(c1ccc(F)c(F)c1Nc1ccc(I)cc1F)N1CC(O)([C@@H]2CCCCN2)C1 [Cobimetinib (GDC-0973, RG7420)]	32.6 ± 21
CC(=O)c1cc2c(o1)C(=O)c1ccccc1C2=O [Napabucasin]	27.4 ± 21
CCOc1cc(N)c(Cl)cc1C(=O)NCC1CN(Cc2ccc(F)cc2)CCO1 (centres undefined) [Mosapride Citrate]	89.7 ± 13
CCOc1cc(N)c(Cl)cc1C(=O)NCC1CN(Cc2ccc(F)cc2)CCO1 (centres undefined) [Mosapride]	92.8 ± 14
Cc1cccc(C)c1N(CC(=O)Nc1ccc(-c2ncon2)cc1)C(=O)C1CCS(=O)(=O)CC1 [Amenamevir]	214 ± 5.9
O=C1CC[C@@H](C(=O)N2CSC[C@H]2C(=O)O)N1 [Pidotimod]	82.1 ± 7.1
CCOc1ccc(Cc2cc([C@]34OC[C@](CO)(O3)[C@@H](O)[C@H](O)[C@H]4O)ccc2Cl)cc1 [Ertugliflozin]	116 ± 8.7
O=C([O-])c1ccccc1.[Na+] [Sodium benzoate]	83.2 ± 14
COC(=O)N(C)c1c(N)nc(-c2nn(Cc3ccccc3F)c3ncccc23)nc1N [Riociguat (BAY 63-2521)]	108 ± 15
CCN1CCC[C@H]1CNC(=O)c1cc(S(N)(=O)=O)ccc1OC [Levosulpiride]	94.939 ± 0.086

Compound	cell number in HSV-1-infected wells [%]
Cc1c(F)cc(C(=O)NC2CC2)cc1-c1ccc(C(=O)NCC(C)(C)C)cn1	145 ± 44
N[C@@H](CCC(=O)O)C(=O)[O-].[Na+] [L-Glutamic acid monosodium salt]	94.5 ± 4.2
CC(C)CCCCC(=O)N[C@@H](CCN)C(=O)N[C@H](C(=O)N[C@@H](CCN)C(=O)N[C@H]1CCNC(=O)[C@H]([C@@H](C)O)NC(=O)[C@H](CCN)NC(=O)[C@H](CCN)NC(=O)[C@H](CC(C)C)NC(=O)[C@@H](Cc2ccccc2)NC(=O)[C@H](CCN)NC1=O)[C@@H](C)O [Polymyxin B sulphate]	132 ± 31
O=C(NCC(O)CO)c1c(I)c(C(=O)NCC(O)CO)c(I)c(N(CCO)C(=O)CO)c1I (centres undefined) [Ioversol]	146 ± 6.8
COCC(=O)Nc1c(I)c(C(=O)NCC(O)CO)c(I)c(C(=O)N(C)CC(O)CO)c1I (centres undefined) [Iopromide]	111 ± 26
CC(=O)N(CC(O)CN(C(C)=O)c1c(I)c(C(=O)NCC(O)CO)c(I)c(C(=O)NCC(O)CO)c1I)c1c(I)c(C(=O)NCC(O)CO)c(I)c(C(=O)NCC(O)CO)c1I (centres undefined) [Iodixanol]	79.6 ± 3
CC(=O)Oc1ccc(C(c2ccc(OC(C)=O)cc2)c2ccccn2)cc1 [Bisacodyl]	87.8 ± 16
CC[C@H](C)[C@@H]1NC(=O)[C@H](CCCNC(=N)N)NC(=O)[C@H](CC(=O)O)NC(=O)[C@H](CCSC)NC(=O)[C@H](CCCNC(=N)N)NC(=O)CNC(=O)CNC(=O)[C@H](Cc2ccccc2)NC(=O)[C@@H](NC(=O)[C@H](CO)NC(=O)[C@H](CO)NC(=O)[C@H](CCCNC(=N)N)NC(=O)[C@H](CCCNC(=N)N)NC(=O)[C@H](CC(C)C)NC(=O)[C@@H](N)CO)CSSC[C@@H](C(=O)N[C@@H](CC(N)=O)C(=O)N[C@@H](CO)C(=O)N[C@@H](Cc2ccccc2)C(=O)N[C@@H](CCCNC(=N)N)C(=O)N[C@@H](Cc2ccc(O)cc2)C(=O)O)NC(=O)CNC(=O)[C@H](CC(C)C)NC(=O)CNC(=O)[C@H](CO)NC(=O)[C@H](CCC(N)=O)NC(=O)[C@H](C)NC(=O)CNC1=O [Carperitide Acetate]	131 ± 1.4
O=C(O)CCCC[C@@H]1CCSS1 (racemic) [Thioctic acid]	134 ± 60
CC1(C)NC(=O)N(c2ccc([N+](=O)[O-])c(C(F)(F)F)c2)C1=O [Nilutamide]	150 ± 36
CC(C)C(=O)Nc1ccc([N+](=O)[O-])c(C(F)(F)F)c1 [Flutamide]	110 ± 2.2
CNC(=O)c1ccc(N2C(=S)N(c3ccc(C#N)c(C(F)(F)F)c3)C(=O)C2(C)C)cc1F [Enzalutamide (MDV3100)]	95.9 ± 2.1
OC1CC2CCC(C1)N2 (centres undefined) [Nortropine Hydrochloride]	105 ± 10
COC(=O)C1=C(C)NC(C)=C(C(=O)OC2CCCN(Cc3ccccc3)C2)C1c1cccc([N+](=O)[O-])c1 (centres undefined) [Benidipine HCl]	85.5 ± 9.3
CCC[C@@H]1C[C@@H](C(=O)N[C@@H]([C@H]2O[C@H](SC)[C@H](O)[C@@H](O)[C@H]2O)[C@@H](C)O)N(C)C1 [Lincomycin Hydrochloride Monohydrate]	150 ± 39
CCC[C@@H]1C[C@@H](C(=O)N[C@@H]([C@H]2O[C@H](SC)[C@H](O)[C@@H](O)[C@H]2O)[C@@H](C)O)N(C)C1 [Lincomycin HCl]	133 ± 16
CCC[C@@H]1C[C@@H](C(=O)N[C@@H]([C@H]2O[C@H](SC)[C@H](OP(=O)(O)O)[C@@H](O)[C@H]2O)[C@H](C)Cl)N(C)C1 [Clindamycin Phosphate]	101 ± 12
CCC[C@@H]1C[C@@H](C(=O)N[C@@H]([C@H]2O[C@H](SC)[C@H](O)[C@@H](O)[C@H]2O)[C@H](C)Cl)N(C)C1 [Clindamycin]	88 ± 4
CCC[C@@H]1C[C@@H](C(=O)N[C@@H]([C@H]2O[C@H](SC)[C@H](O)[C@@H](O)[C@H]2O)[C@H](C)Cl)N(C)C1 [Clindamycin HCl]	99.4 ± 5.8
CCOc1cc2ncc(C#N)c(Nc3ccc(OCc4ccccn4)c(Cl)c3)c2cc1NC(=O)/C=C/CN(C)C [Neratinib (HKI-272)]	63.62 ± 0.22
CC(C)(Oc1ccc(Cl)cc1)C(=O)OCCOC(=O)c1cccnc1 [Etofibrate]	129 ± 12
OCc1cc([C@@H](O)CNCCCCCCOCCOCc2c(Cl)cccc2Cl)ccc1O [Vilanterol Trifenate]	25.9 ± 8.8
N[C@@H](Cc1ccc(N(CCCl)CCCl)cc1)C(=O)O [Melphalan]	72.2 ± 27
CCOc1ccccc1OCCN[C@H](C)Cc1ccc(OC)c(S(N)(=O)=O)c1 [Tamsulosin hydrochloride]	132 ± 8.6
COc1ccc2c(c1)[C@]13CCCC[C@@H]1[C@H](C2)N(C)CC3 [Dextromethorphan hydrobromide hydrate]	146 ± 7.2
Cc1ccc2c(c1)[C@]13CCCC[C@@H]1[C@H](C2)N(C)CC3 [Dimemorfan phosphate]	127 ± 24
C=C1/C(=C\C=C2/CCC[C@]3(C)[C@@H]([C@H](C)/C=C/[C@H](C)C(C)C)CC[C@@H]23)C[C@@H](O)C[C@@H]1O [Doxercalciferol]	100 ± 23
